In PubChem BioAssay (NCI):
This is part of a sample that, as a whole, favours compounds with a hit. Of some 83,000 tested, about 20% had one in any assay.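 For each line, cells grew in 96-well plates with the test compound present at a single concentration for 48 hours.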 The source made the active and inactive calls.

test system: SR leukemia; assay: NCI-60 one-dose screen, 48 h (100 = growth as untreated, 0 = no growth, -100 = all killed); conditions: 10 µM unless noted
Experimental: Growth inhibition of the SR human tumor cell line is measured as a screen for anti-cancer activity. Cells are grown in 96 well plates and exposed to the test compound for 48 hours. Compounds are tested at a single concentration, which is 10^-5 M for most compounds. The reported endpoint is percent growth (GI% or GIPRCNT), where numbers from 0 - 100% represent growth inhibition, and numbers from -100% - 0 represent cell death. For example, a value of 40 represents 60% growth inhibition. A value of 0 means no net growth occurred over the course of the experiment. A value of -40 indicates 40% of cells at the beginning of the experiment died by the end of the experiment. A value of -100 means all cells are dead at the end of the experiment.
NCI-60 Human Tumor Cell Lines Screen was performed using the standard one-dose NCI protocol, which is described in more detail at https://dtp.cancer.gov/discovery_development/nci-60/default.htm.
Compounds with GIPRCNT values below 10 were considered active. Activity score was based on GIPRCNT using the following formula: […]
Score is 0 for GIPRCNT values of 100 or above, 50 for GIPRCNT values of 0, and 100 for GIPRCNT values of -100.

Structure (SMILES) | growth
CCOC(=O)c1sc(Nc2ccc(Cl)cc2)nc1C | 11% (inactive)
O=c1c(F)cn(Cc2ccccc2CCl)c(=O)n1Cc1ccccc1CCl | -57.5% (active)
Cc1nn(-c2ccc(F)cc2)c2ncnc(Oc3ccc(NC(=O)Nc4ccc(Cl)c(C(F)(F)F)c4)cc3)c12 | 110% (inactive)
COc1cccc2c1C(=O)c1c(O)c3c(c(O)c1C2=O)C[C@](O)(C(=O)CO)C[C@H]3O[C@@H]1C[C@@H](NC(=O)CCCCCN(C)C2(c3ccc(F)cc3)CC3CCC2C3)[C@H](O)[C@@H](C)O1 (stereo not given in full) | -45.7% (active)
COc1ccc(/C=C/C(=O)c2cc(O)ccc2O)cc1 | 71.9% (inactive)
c1ccc(-c2cc3n4c(-c5ccccc5)nn(-c5ccccc5)c4cnc-3n2)cc1 | 113% (inactive)
COc1ccc(C(=O)/C=C/c2cccnc2Nc2cc(OC)c(OC)c(OC)c2)cc1 | -0.688% (active)
O=C1Nc2c(ccc(Cl)c2Cl)/C1=C\c1ccc(C(F)(F)F)cc1 | 104% (inactive)
NC1=C(Cl)C(=O)c2ccc(S(N)(=O)=O)cc2C1=O | 2.63% (active)
C=CC(COC(c1ccccc1)(c1ccccc1)c1ccccc1)N(CC)CC (stereo not given) | 44.7% (inactive)
COc1cc(-c2ccc3c(c2)NC(=O)/C3=C\c2ccc[nH]2)ccc1O | 8.9% (active)
O=S(=O)(Nc1ccc(NS(=O)(=O)c2ccccc2)c(Cl)c1)c1ccccc1 | 90.9% (inactive)
Cc1cc(N2CCSCC2)nc(NC2CCCC(Nc3ccnc4cc(Cl)ccc34)C2)n1 (stereo not given) | -54% (active)
Nc1ccc(-c2cc3c(Nc4ccc(Oc5cccc(C(F)(F)F)c5)c(Cl)c4)ncnc3s2)cc1 | 50.4% (inactive)
COc1cc2c(cc1OC)C(Sc1ccc(SC)cc1)c1c(nc(N)c(C#N)c1N)O2 (stereo not given) | -37.4% (active)
CC(=O)Oc1ccc(Cl)cc1CN(C(C)=O)C1CCCCC1 | 92.9% (inactive)
CNC(=O)c1cc(Oc2ccc(NC(=O)Nc3ccc(Cl)c(OC(F)(F)F)c3)c(F)c2)ccn1 | 30% (inactive)
CCOc1nc(-c2ccccc2)cc2c(O)c(C(=O)O)[nH]c(=O)c12 | 98.1% (inactive)
O=C1c2cc3c(cc2-c2c1c1cc(F)c(F)cc1c(=O)n2CCCn1ccnc1)OCO3 | -2.4% (active)
CCc1nc(N)nc(N)c1C#CC(C)c1ccc(-c2ccncc2)cc1Cl (stereo not given) | 14.7% (inactive)

Structure (SMILES) | growth
Cc1cc(N2CCCC2)nc(NC2CCCC(Nc3ccnc4cc(Cl)ccc34)C2)n1 (stereo not given) | -56.6% (active)
Nc1n[nH]c2ccc([C@@H]3Nc4ccc5[nH]ncc5c4[C@H]4C5C=CC(C5)[C@@H]34)cc12 (stereo not given in full) | 11.6% (inactive)
O=C(CN(C(=O)Cn1c(=O)n2nnnc2c2ccccc21)c1ccccc1C(F)(F)F)Nc1ccc(C(F)(F)F)cc1 | 111% (inactive)
CCOC(=O)c1cc(C(=O)c2ccc(O)c(O)c2)n2ccc(-c3ccn4c(C(=O)c5ccc(O)c(O)c5)cc(C(=O)OCC)c4c3)cc12 | 62.3% (inactive)
O=C1NC(=O)C(c2ccc(Cl)cc2Cl)N1 (stereo not given) | 92.6% (inactive)
Nc1ccc(-c2cc3c(NCc4ccccc4)ncnc3s2)cc1 | 81.5% (inactive)
CCn1c(Cc2ccccc2Nc2c(Cl)cccc2Cl)nnc1SCC(=O)NN1C(=O)/C(=C/c2cc(OC)c(O)c(OC)c2)SC1=S | 21.4% (inactive)
Cc1cc2nc(NC(=O)CN3CCN(CCN4C(=O)c5cccc6cccc(c56)C4=O)CC3)sc2cc1C | 35.3% (inactive)
COc1cc(-c2nn(-c3ccc(C(=O)O)cc3)cc2C(=O)O)ccc1O | 32.9% (inactive)
COc1ccc(-c2nnc(SCC(=O)c3ccc(Cl)cc3)o2)cc1 | 105% (inactive)
COc1cc(-c2nn(C)nc2-c2cc3ccccc3s2)cc(OC)c1OC | 21.6% (inactive)
CCCCC[C@H]1C/C=C2/C(=O)C=C[C@@H]2C/C=C\CCCC(=O)O1 | -3.55% (active)
c1ccc(CCNc2ncnc3[nH]ncc23)cc1 | 107% (inactive)
CCCCCC(=O)Oc1ccc(/C(=C(\C)c2ccc(OC)cc2)c2ccc(OCCN3CCCCC3)cc2)cc1 | -2% (active)
CN1CCN(c2nc(NCCCCNc3ccnc4cc(Cl)ccc34)c3ccccc3n2)CC1 | -26.6% (active)
OC(COc1cccc2ccccc12)CN1CCN(c2ccccc2Cl)CC1 (stereo not given) | 78.3% (inactive)
O=C1/C(=C/c2ccc(Cl)cc2)SC(=S)N1CCc1ccc(O)cc1 | 102% (inactive)
Cc1ncc(C(=O)Nc2ccc(CN3CCN(C)CC3)c(C(F)(F)F)c2)cc1C#Cc1cnc2cccnn12 | -14.9% (active)
C#CC(F)(F)[C@]1(O)CC[C@H]2[C@@H]3CCC4=CC(=O)CCC4=C3[C@@H](c3ccc(C4CC4)cc3)C[C@@]21C | -38.7% (active)
COc1ccc(-c2cc(Nc3ccnc(N4CCOCC4)n3)on2)cc1 | 31.1% (inactive)
